Assay results: PubChem BioAssay AID1159580 (chemical genetic matrix, 2015)
Several values for one entry are separate records, joined by “and”; a condition that tells them apart may be missing. Equal values may be shown once. Screen size: about 5,500 compounds; about 2,000 (36%) were called active. Inconclusive results (about 18%) are left out. No stated cut-off is given here; in the data, active means normalized growth mostly below about 0.91 (no sharp cut-off); inconclusive means no clear call, values can overlap the other calls; inactive means mostly above about 0.92. This is one part of the list.

Assay: chemical genetic growth profiling, strain panel (AID 1159580);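 further: tested at 20 µM; growth read once vehicle control cultures reached saturation at 30 °C; 1 = growth at the plate median or of vehicle wells; lower values mean less growth of the strain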
Conditions: S. cerevisiae deletion strains, growth OD

Measured: normalized growth

CC(=O)O[C@H]1C(=O)[C@@]2(C)C([C@H](OC(=O)c3ccccc3)[C@]3(O)C[C@H](OC(=O)[C@H](O)[C@@H](NC(=O)c4ccccc4)c4ccccc4)C(C)=C1C3(C)C)[C@]1(OC(C)=O)CO[C@@H]1C[C@@H]2O (stereo partly specified)
active: locus YDL192W, strain arf1, hits give low values 1.14 [resistant] | locus YDR502C, strain sam2, hits give low values 1.16 [resistant] | locus YER155C, strain BEM2 (second series), hits give low values 0.824 | locus YHR200W, strain rpn10, hits give low values 1.17 [resistant] | locus YIR030C, strain dcg1, hits give low values 1.09 [resistant] | locus YJL168C, strain set2, hits give low values 1.07 [resistant]
inactive: locus YAL013W, strain DEP1, hits give low values 1.08 | locus YAL021C, strain ccr4, hits give low values 0.995 | locus YAL026C, strain drs2, hits give low values 0.979 | locus YAL030W, strain snc1, hits give low values 1 | locus YBL061C, strain skt5, hits give low values 1.01 | locus YBR009C, strain hhf1, hits give low values 0.989 | locus YBR021W, strain FUR4, hits give low values 1.05 | locus YBR023C, strain chs3, hits give low values 1.01 | locus YBR171W, strain sec66, hits give low values 0.991 | locus YBR229C, strain ROT2, hits give low values 1.02 | locus YBR231C, strain swc5, hits give low values 1.02 | locus YBR279W, strain paf1, hits give low values 0.994 | locus YCL011C, strain gbp2, hits give low values 1.02 | locus YCL016C, strain dcc1, hits give low values 1.04 | locus YCL029C, strain bik1, hits give low values 1.05 | locus YCL061C, strain MRC1, hits give low values 1.01 | locus YCL069W, strain vba3, hits give low values 1.01 | locus YCR088W, strain abp1, hits give low values 1 | locus YDL005C, strain med2, hits give low values 1 | locus YDL035C, strain GPR1, hits give low values 1.06 | locus YDL040C, strain nat1, hits give low values 1 | locus YDL074C, strain BRE1, hits give low values 1.05 | locus YDL101C, strain DUN1, hits give low values 1.03 | locus YDL134C, strain PPH21, hits give low values 1.03 | locus YDL185W, strain tfp1, hits give low values 0.936 | locus YDR001C, strain nth1, hits give low values 1.02 | locus YDR069C, strain doa4, hits give low values 0.975 | locus YDR101C, strain arx1, hits give low values 1.07 | locus YDR137W, strain rgp1, hits give low values 1.02 | locus YDR150W, strain NUM1, hits give low values 1.03 | locus YDR159W, strain sac3, hits give low values 0.975 | locus YDR162C, strain NBP2, hits give low values 1.04 | locus YDR195W, strain ref2 0.994 | locus YDR297W, strain sur2, hits give low values 0.996 | locus YDR318W, strain mcm21, hits give low values 1.07 | locus YDR334W, strain swr1, hits give low values 1 | locus YDR335W, strain msn5, hits give low values 1 | locus YDR388W, hits give low values 1.06 | locus YDR392W, strain spt3, hits give low values 0.79 | locus YEL003W, strain gim4, hits give low values 0.979 | locus YEL037C, strain rad23, hits give low values 1.02 | locus YEL061C, strain CIN8 (second series), hits give low values 0.989 | locus YEL061C, strain CIN8, hits give low values 1.05 | locus YER015W, strain faa2, hits give low values 0.997 | locus YER016W, strain bim1, hits give low values 1.01 | locus YER110C, hits give low values 1.1 | locus YER111C, strain swi4, hits give low values 1.02 | locus YER155C, strain BEM2, hits give low values 1.03 | locus YER167W, strain BCK2, hits give low values 1.04 | locus YFR010W, strain ubp6, hits give low values 0.988 | locus YGL078C, strain dbp3, hits give low values 1.02 | locus YGL086W, strain mad1, hits give low values 0.944 | locus YGL167C, strain pmr1, hits give low values 0.994 | locus YGL173C, strain kem1, hits give low values 1 | locus YGL227W, strain vid30, hits give low values 1.02 | locus YGL240W, strain doc1, hits give low values 0.968 | locus YGL248W, strain PDE1, hits give low values 1.03 | locus YGL253W, strain hxk2, hits give low values 0.95 | locus YGR078C, strain PAC10, hits give low values 1.04 | locus YGR135W, strain pre9, hits give low values 1.05 | locus YGR229C, strain SMI1, hits give low values 1.13 | locus YGR252W, strain gcn5, hits give low values 1.13 | locus YHR013C, strain ard1, hits give low values 0.991 | locus YHR027C, strain rpn1, hits give low values 0.988 | locus YHR030C, strain SLT2, hits give low values 1.03 and 0.96 | locus YHR079C, strain IRE1 (second series), hits give low values 1.03 | locus YHR079C, strain IRE1, hits give low values 1 | locus YHR094C, strain hxt1, hits give low values 1.05 | locus YHR129C, strain ARP1, hits give low values 1.03 | locus YHR142W, strain chs7, hits give low values 1 | locus YIL066C, strain RNR3, hits give low values 1.03 | locus YIL073C, strain SPO22, hits give low values 1.04 | locus YIL125W, strain kgd1, hits give low values 1.06 | locus YJL092W, strain hpr5, hits give low values 1.01 | locus YJL095W, strain BCK1 (second series), hits give low values 1 | locus YJL095W, strain BCK1, hits give low values 1.03 and 0.973 | locus YJL115W, strain asf1, hits give low values 1.01 | locus YJL129C, strain trk1, hits give low values 0.992 | locus YJL134W, strain LCB3, hits give low values 1.03 | locus YJL154C, strain vps35, hits give low values 1 | locus YJL164C, strain tpk1, hits give low values 0.969 | locus YJL166W, strain qcr8, hits give low values 1.01 | locus YJL187C, strain SWE1 (second series), hits give low values 1.03 | locus YJL187C, strain SWE1, hits give low values 0.986 | locus YJR043C, strain POL32, hits give low values 1.06
